High-throughput results from PubChem BioAssay.
Keap1-Nrf2 PPI – inhibitors of human Keap1-Nrf2 protein-protein interaction; Q14145; Keap1 Kelch-Nrf2 peptide fluorescence polarization, 1536-well; inhibition, % at 9.4 µM; 340,000 tested, 0.15% active; AID 504523; in the data active = inhibition above about 12%; inconclusive = no clear call, values can overlap the other calls; inactive = below about 7.3%;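 note: human Keap1 Kelch domain with fluorescein labeled Nrf2 9mer peptide probe; higher means more block of Keap1 binding to Nrf2 peptide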
GLD-1 TGE inh – GLD-1-TGE RNA interaction inhibition (C. elegans) | Q17339 | purified GLD-1 + fluorescein TGE RNA, fluorescence polarization | inhibition, % at 5.96 µM | 320,000 tested, 0.44% active | AID 2280;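 active = percent inhibition above a per-plate cutoff, the plate mean of test compounds plus 3 SD, cut at about 30% in these data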
Bcl-xL primary – Bcl-xL (human) inhibition. GST-Bcl-xL / FITC-Bim BH3 peptide fluorescence polarization. inhibition, % at 10.9 µM. 320,000 tested, 0.7% active;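 active = inhibition above the mean of all tested compounds plus 3 SD, cutoff set per campaign, cut at about 30% in these data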;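 note: inhibitors lower millipolarization by displacing the labeled peptide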
MEX-5 binding – C. elegans MEX-5 TCR-2 RNA binding activity; MEX-5/FITC-TCR2 RNA binding, fluorescence polarization; stronger effect = lower value; activity score (negative = inhibition of binding), % at 10 µM; 300,000 tested, 0.38% active; AID 1832;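 active = inhibition past about -25% in most replicates, and total fluorescence under double the plate's negative control median, limit read from the data; inconclusive = replicates evenly split on the limit, or fluorescence at least double controls; inactive = too little inhibition in most replicates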
Target sequence (Q9XUB2 whole entry, looked up): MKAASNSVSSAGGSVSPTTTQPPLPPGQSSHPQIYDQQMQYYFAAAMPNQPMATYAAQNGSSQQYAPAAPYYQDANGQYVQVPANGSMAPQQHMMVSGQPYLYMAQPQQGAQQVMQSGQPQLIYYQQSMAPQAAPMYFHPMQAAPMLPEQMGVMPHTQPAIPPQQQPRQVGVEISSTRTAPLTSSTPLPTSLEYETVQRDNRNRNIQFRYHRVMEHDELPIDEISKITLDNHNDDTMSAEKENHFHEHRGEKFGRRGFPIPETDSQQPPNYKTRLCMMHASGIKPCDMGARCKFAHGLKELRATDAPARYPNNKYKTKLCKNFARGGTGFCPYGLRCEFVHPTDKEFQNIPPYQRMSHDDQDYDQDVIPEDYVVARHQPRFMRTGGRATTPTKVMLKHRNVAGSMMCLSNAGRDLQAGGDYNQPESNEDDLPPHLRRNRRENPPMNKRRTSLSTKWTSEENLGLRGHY
E coli Lon inh – inhibitors of E. coli Lon protease. 360,000 tested, 0.42% active. P0A9M0. inhibition, % at 7.94 µM. purified E. coli Lon protease, fluorescence polarization. AID 602123; in the data active = inhibition above about 13%, passing the limit was not always enough
LANA DNA inh – KSHV C-LANA DNA binding inhibition; inhibition, % at 9 µM; 340,000 tested, 0.078% active; MBP-C-LANA/FAM-LBS DNA binding, fluorescence polarization;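 active = highest replicate inhibition at or above 60% at 9 µM, even if other replicates fall short; inactive = all replicates below 60% inhibition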
E coli Lon conf – confirmation of E. coli Lon protease inhibitors | shares compounds with E coli Lon inh | purified E. coli Lon, fluorescence polarization | inhibition, % at 7.94 µM | 1,400 tested, 31% active | AID 602230; in the data active = inhibition above about 16%
Hits are given with their value; - = inactive; ? = inconclusive; . = no result shown. In the library only some 1.2% were active in any assay of this set; here they are far more common.

SMILES	Keap1-Nrf2 PPI	GLD-1 TGE inh	Bcl-xL primary	MEX-5 binding	E coli Lon inh	LANA DNA inh	E coli Lon conf
Cc1[nH]c(=O)[nH]c(=O)c1S(=O)(=O)N1CCN(c2ccccc2F)CC1	-	-	-	-	44	-	-
COc1ccc(Nc2cccc3ccccc23)cc1	-	-	-	-	84	-	-
S=C(Nc1ccc(N2CCOCC2)cc1)Nc1ccc2nc(-c3ccco3)c(-c3ccco3)nc2c1	-	129	188	-	43	-	84
Cc1ccc(C(=O)OCc2nc3ccsc3c(=O)[nH]2)o1	-	-	-	-	-	-	.
CCN1C(=O)/C(=C2\SC(=S)N(c3c(C)n(C)n(-c4ccccc4)c3=O)C2=O)c2ccccc21	-	-	-	-	-	-	.
Cc1ccccc1NC(=O)C1CCCN(c2ncnc3onc(-c4ccc(F)cc4)c23)C1 (stereo not given)	-	-	-	-	16	-	-
CC(C)c1ccc(NC2CCCN(C(=O)CSc3nncn3C)C2)cc1 (stereo not given)	-	-	-	-	-	-	.
CCCCOC(=O)Nc1cc(C)c(Cl)cc1OC	-	-	-	-	33.6	-	-
CC(C)[C@H](NC(=O)OC(C)(C)C)C(=O)N1CCC(C(=O)N[C@@H](C)C(=O)Nc2ccc(F)cc2)CC1	-	-	-	-	19	-	-
Cc1ccc2nc(Cc3ccc(N)cc3)[nH]c2c1	-	-	-	-	-	-	.
O=C(O)C1CN(c2ncccc2[N+](=O)[O-])C1	-	-	-	-	-	-	.
CC1=NN(C(=S)Nc2ccccc2)C(c2ccccc2)C1 (stereo not given)	-	-	-	-	83.6	-	-
O=C(CSCc1c(F)cccc1Cl)NNC(=S)NC1CCCCC1	-	-	-	-	-	-	.
C=CCN(CC=C)c1nc2ccccc2nc1C(C#N)C(=O)OC(C)C (stereo not given)	-	-	-	-	15.8	-	-
COc1ccc(OCC(=O)NC2CCSc3ccccc32)cc1 (stereo not given)	-	-	.	.	-	-	.
CCC1(c2ccccc2)NC(=O)N(CC(=O)Nc2ccccc2N2CCCC2)C1=O (stereo not given)	-	-	-	-	-	-	.
O=C(C1CCN(S(=O)(=O)c2c(Cl)cccc2Cl)CC1)N1CCCCCCC1	-	-	-	-	18.2	-	-
O=C(c1ccc(Br)o1)N1CCN(C23CC4CC(CC(C4)C2)C3)CC1	-	-	-	-	29	-	-
COC(=O)CCCC1=CC2=C(c3ccccc3)C(=O)C(C)(OC(=O)C3CCCC3)C(=O)C2=CN1CCN1CCOCC1 (stereo not given)	-	90	120	-	84	-	24
COC(=O)C[C@H]1C[C@H]2c3cc(NC(=O)C4CCOCC4)ccc3O[C@H]2[C@@H](CO)O1	.	.	.	.	-	.	.
Nc1nc(Cl)cc(Oc2ccc([N+](=O)[O-])cc2)n1	-	-	-	-	16.3	-	20.2
COCCn1c(SCC(=O)c2cc(C)n(C)c2C)nc2ccccc2c1=O	-	-	-	-	14.6	-	-
CCN(CC)c1ccc(C=Nc2cccnc2Cl)c(O)c1	-	-	44	-	16	-	-
COc1ccc(N(C(C)=O)C2C=CS(=O)(=O)C2)c(OC)c1 (stereo not given)	-	-	-	-	-	-	.
COC/C=C/C1=CC2=CC(=O)C(C)(OC(=O)c3cnc4ccccc4n3)C(=O)C2=CN1CCOC (stereo not given)	-	-	-	-	29.5	-	-
SMILES	Keap1-Nrf2 PPI	GLD-1 TGE inh	Bcl-xL primary	MEX-5 binding	E coli Lon inh	LANA DNA inh	E coli Lon conf
CCC1(c2ccccc2)NC(=O)N(CC(=O)Nc2cc(Cl)ccc2N2CCOCC2)C1=O (stereo not given)	-	-	-	-	17.2	-	-
COc1ccc2[nH]c3c(c2c1)CCN1C(=O)C(CC(=O)NC/C=C(\C)CCC=C(C)C)C[C@H](C(=O)N(C(C)C)C(C)C)[C@@]31C (stereo not given in full)	-	.	.	.	-	-	.
COCCN(C(=O)C1=COCCO1)c1c(N)n(Cc2ccccc2)c(=O)[nH]c1=O	-	-	-	-	28	-	-
COc1ccc(C(C(=O)NC2CCCC2)N(CC2CCCO2)C(=O)Cn2nnc(-c3ccc(C)o3)n2)cc1 (stereo not given)	-	-	-	-	18	-	-
CCCC[n+]1c2ccccc2cc2ccccc21	-	-	-	-	-	-	.
Cc1ccccc1N1CCN(C(=O)C2CCC(=O)N(C3CCCC3)C2)CC1 (stereo not given)	-	-	-	-	-	-	.
COc1ccc2nc(-c3ccco3)c(-c3ccco3)nc2c1	-	-	49	-	19	-	-
Cc1ccc(NC(=O)CC2SC3=NCCCN3C2=O)c(C)c1 (stereo not given)	-	82.2	109.8	-	64.0	-	16.9
COC1=CC(=NCl)C=CC1=NCl	.	.	.	.	45	.	39
Cc1cc(C)nc(NC(=O)c2c(-c3c(Cl)cccc3Cl)noc2C)n1	-	-	-	-	-	-	.
F[B-](F)(F)c1cc2cc(Br)ccc2s1	-	.	.	.	27	-	40
COc1ccc(OCCN2CCC(C(=O)NC(c3ccc(F)cc3)c3ncccc3C)CC2)cc1 (stereo not given)	.	.	.	.	-	.	.
O=C(NCc1ccncc1)C(F)(F)C(F)(F)C(=O)NCc1ccncc1	-	-	-	-	16.6	-	-
N#CC1=C(N)N(c2ccccc2)C(c2ccccc2)C1(C#N)C#N (stereo not given)	-	-	-	-	-	-	.
Cc1ccc(-c2nc3ncccc3o2)cc1NC(=O)c1cccnc1	-	-	-	-	30.6	-	-
O=C1c2ccccc2C(c2nnnn2-c2ccc3ccccc3c2)N1C1CC1 (stereo not given)	.	.	.	.	-	.	.
C=CCOc1ccc(CNCC2CCCO2)cc1 (stereo not given)	-	-	-	-	54.5	-	-
CCOc1ccc(NC(=O)CC2C(=O)Nc3ccccc3N2C(=O)c2ccccc2)cc1 (stereo not given)	-	-	-	-	14.7	-	-
Cn1c(C(=O)OCC(=O)NCc2ccc(F)cc2)cc2occc21	-	-	-	-	-	-	.
CC(C)N1CCc2c(sc(NC(=O)c3ccc(C(=O)c4ccccc4)cc3)c2C(N)=O)C1	-	-	-	-	-	-	.
Cn1c(=O)c2c(ncn2CC(=O)N/N=C/C=C\c2ccccc2[N+](=O)[O-])n(C)c1=O	.	-	-	-	.	.	.
Cc1c(NC(=O)c2cc(Br)ccc2Cl)cccc1-n1cnnn1	-	-	.	.	20	-	-
COc1ccc(-c2csc(NC(=O)CCN3C(=O)C4CC=CCC4C3=O)n2)cc1OC (stereo not given)	-	-	-	-	-	-	.
COc1ccc(Nc2cccccc2=O)cc1	-	-	-	-	-	-	.
CCn1c2ccccc2c2cc([N+](=O)[O-])ccc21	-	-	-	-	-	-	.
O=C1C2ON(c3ccccc3)C(c3ccccn3)C2C(=O)N1c1ccc(Br)cc1 (stereo not given)	-	-	-	-	15	-	-
